Inconclusive results are not listed. Calls of active or inactive are those of the source. Calls come from the whole dose curve.
test: qHTS assay for small molecule agonists of the p53 signaling pathway - cell viability (AID 651633); conditions: p53RE-bla HCT-116 viability, ATP luminescence, 16 h; series mostly up to 83.3 µM;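 note: p53RE-bla HCT reporter cells with a stable beta-lactamase p53 reporter; nearly all actives have a fitted effect of over 30% in size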
Summary of the method: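 p53RE-bla cells were treated with compound for 16 hours at 37 C. Cytotoxicity was then measured as CellTiter-Glo luminescence after 30 min at room temperature.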
% is set by controls: 0 for no effect and ±100 for the full control effect.

SMILES | outcome | activity change, negative = cytotoxicity
O=C(O)Cc1cn(-c2ccccc2)nc1-c1ccc(Cl)cc1 | inactive | 
CCCCCCOC(=O)CC | inactive | 
O=C(O)c1cc(Cl)cc([N+](=O)[O-])c1Cl | inactive | 
Nc1nnc(-c2cccc(Cl)c2Cl)c(N)n1 | inactive | 
CC(C(=O)O)c1ccc2c(c1)CC(=O)c1ccccc1S2 (stereo not given) | inactive | 
COCCOC(=O)C1=C(C)NC(C)=C(C(=O)OC(C)C)C1c1cccc([N+](=O)[O-])c1 (stereo not given) | inactive | 
COc1ccc(-c2cc(=O)c3c(O)cc(O[C@@H]4O[C@H](CO[C@@H]5O[C@@H](C)[C@H](O)[C@@H](O)[C@H]5O)[C@@H](O)[C@H](O)[C@H]4O)cc3o2)cc1O | inactive | 
CC(=O)NCc1c(I)c(NC(C)=O)c(I)c(C(=O)O)c1I | inactive | 
Cc1cccc(C)c1OCC(C)N (stereo not given) | inactive | 
CC(C)NCC(O)COc1ccc(COCCOC(C)C)cc1 (stereo not given) | inactive | 
C[C@@H]1O[C@@H](O[C@@H]2[C@@H](O)[C@H](OCCc3ccc(O)c(O)c3)O[C@H](CO[C@@H]3O[C@H](CO)[C@@H](O)[C@H](O)[C@H]3O)[C@H]2OC(=O)/C=C/c2ccc(O)c(O)c2)[C@H](O)[C@H](O)[C@H]1O | inactive | 
CC(=O)/C=C/C1C(C)=CCC(C)C1(C)C (stereo not given) | inactive | 
Brc1ccc(-c2ccccc2)cc1 | inactive | 
C=C(C)C(=O)OCCNC(C)(C)C | inactive | 
C=COCCOCCOCCOC=C | inactive | 
CC(=O)CCCCn1c(=O)c2c(ncn2C)n(C)c1=O | inactive | 
FC(F)(F)c1ccccc1-n1ccnc1 | inactive | 
C=Cc1ccccn1 | inactive | 

SMILES | outcome | activity change, negative = cytotoxicity
CC(N)C(=O)OC(C)(C)Cc1ccc(Cl)cc1 (stereo not given) | inactive | 
CCO[Si](CCCS)(OCC)OCC | inactive | 
NS(=O)(=O)c1ccc(NC(=O)CCC(=O)O)cc1 | inactive | 
O=C(/N=N/C(=O)OCc1ccccc1)OCc1ccccc1 | inactive | 
CC(S)C(=O)NCC(=O)O (stereo not given) | inactive | 
C#CC(C)N(C)C(=O)Nc1ccc(Cl)cc1 (stereo not given) | inactive | 
Nc1ccc([N+](=O)[O-])c(N)c1 | inactive | 
CC(C)(C)NC(N)=O | inactive | 
COC(=O)C1CC(=O)C(C(=O)OC)CC1=O (stereo not given) |  | 20.9% [at 8.08 µM] (inactive)
Oc1cn2c(n1)Nc1ccc(Cl)c(Cl)c1C2 | inactive | 
CC1=CCC(C(C)C)=CC1 | inactive | 
COCCOCCOCCOCCOCCO | inactive | 
O=C(c1ccc(O)cc1)c1ccc(O)c(O)c1O | inactive | 
O=C1O[C@@H]2[C@@H](O)[C@H](O)O[C@@H]2[C@H]1O | inactive | 
CC(=O)c1sc(C)nc1C | inactive | 
CC(=O)Nc1ccc(S(=O)(=O)Nc2ccc([N+](=O)[O-])cc2)cc1 | inactive | 
CCOc1cc([N+](=O)[O-])c(OCC)cc1N1CCOCC1 | inactive | 

From PubChem BioAssay (Tox21)
